# According to PubChem BioAssay AID588719 (Southern Research Specialized Biocontainment Screening …, 2011):
# In all, about 1,500 compounds went through this assay and about 920 (61%) were called active. The set was probably picked from earlier hits. The list shows a part of the results. Entries with a potency or affinity are not part of this list. Values without a mark were called inactive. How the calls were made is not given here.
# Assay: Vero 76 cell cytotoxicity, dose response, cytotoxicity control for VEEV inhibitor project (AID 588719)
# Conditions: Vero 76 cells viability, cytotoxicity counter-screen; series mostly up to 25 µM; viability: at the top concentration
row,SMILES,viability
1,Cc1ccc([C@H]2C[C@@H](O)[C@H](n3cc(COC(=O)c4ccccc4)nn3)CN2CC2CCCCC2)cc1,75.4%
2,COc1ccc(CN(C)[C@H]2C[C@H]3c4[nH]c5ccccc5c4CCN3C[C@H]2[C@H](C)O)cc1,70.5%
3,CC(=O)Nc1ccc(CCNC(=O)c2ccc3ccccc3c2O)cc1,86.4%
4,Cc1cc(N/N=C/c2ccc3c(c2)OCO3)nc2ccccc12,78.2%
5,CCOC(=O)c1ccc(-c2ccc(/C=N/NC(=O)c3cncc(Br)c3)o2)cc1,83.8%
6,CC(C)Oc1ccccc1-c1cc(C(=O)N/N=C/c2cccnc2)c2ccccc2n1,84.6%
7,CCCc1ccc(-c2cc(C(=O)NCCc3ccc(S(N)(=O)=O)cc3)c3ccccc3n2)cc1,85%
8,CN(C)c1nc(OCCOC(=O)COc2ccc(Cl)cc2Cl)nc(N(C)C)n1,91.9%
9,COc1ccc(CCNC(=O)c2cc3c(=O)n4cccc(C)c4nc3n(CCCN3CCOCC3)c2=N)cc1,88.7%
10,O=C(CCNC(=O)c1ccc(Cl)cc1)NC1CCCc2ccccc21 (configuration not stated),73.9%
11,CCOc1ccccc1N1CCN(Cc2cn[nH]c2-c2ccc(F)cc2)CC1,75.2%
12,COc1cccc2sc(N(CCCN(C)C)C(=O)c3ccc(S(=O)(=O)N4CCCc5ccccc54)cc3)nc12,72.7%
13,Cc1nc(SCC(=O)Nc2ccccc2Cl)c2c(C)c(C)sc2n1,98.1%
14,Cc1ccc(CCNc2ccc3ccccc3c2)cn1,88.9%
15,CN(C)CC(O)COc1ccc(C(C)(C)c2ccc(OCC(O)CN(C)C)cc2)cc1 (configuration not stated),75.6%
16,CC(C)Cc1nc2oc3c(NCC(C)O)ncnc3c2c2c1CCCC2 (configuration not stated),91.7%
17,Cc1cc(C(C)(C)C)cc(C)c1CCNC(=O)c1ccc[n+]([O-])c1,79.1%
18,CCN(CC(=O)Nc1ccc(NC(C)=O)cc1)C(=O)c1cc2c(s1)CCCC2,88.5%
19,CCOC(=O)Cn1c(-c2nonc2NC(=O)c2ccccc2F)nc2ccccc21,59.9%
20,CCOC(=O)c1ccccc1NC(=O)CSc1nc2ccccc2c(=O)n1CCCN1CCOCC1,76%
21,S=c1[nH]nc(-c2ccccn2)n1/N=C/c1ccc(-c2ccccc2Cl)o1,90.6%

row,SMILES,viability
1,CCOc1ccc(CCNC(=O)CCc2nc3ccccc3[nH]2)cc1OCC,96.8%
2,COc1ccc(CCNC(=O)c2cc3c(=O)n4ccccc4nc3n(Cc3ccco3)c2=N)cc1OC,87.9%
3,COc1ccc([C@H]2C[C@H](n3cc(-c4ccc(F)cc4)nn3)[C@@H](O)CN2C(=O)C2CCCCC2)cc1,78.2%
4,Fc1ccc(C2c3[nH]c4ccccc4c3CCN2Cc2cccn2-c2ncccn2)cc1 (configuration not stated),71.8%
5,COc1ccc(C2c3[nH]c4ccccc4c3CCN2Cc2ccoc2)c(F)c1 (configuration not stated),73.6%
6,O=C(CCNC(=O)c1ccc(Br)cc1)NC1CCCc2ccccc21 (configuration not stated),76.6%
7,CN1CCC(N(C)S(=O)(=O)c2ccc(NC(=O)COc3ccc(Cl)cc3)cc2)CC1,76.2%
8,CCN1CCN(c2sc(S(C)(=O)=O)nc2S(=O)(=O)c2ccc(C)cc2)CC1,72%
9,O=C1[C@H]2[C@@H](c3ccccc3)N[C@]3(CCCN(Cc4ccc(Br)cc4)C3=O)[C@H]2C(=O)N1Cc1ccccc1,71%
10,CCOC(=O)NC(C(Cl)(Cl)Cl)S(=O)(=O)c1ccccc1 (configuration not stated),93.7%
11,Nc1ccc2nc(-c3cccc(-c4nc5ccc(N)cc5[nH]4)c3)[nH]c2c1,97.4%
12,O=C(COC(=O)Cc1ccc(S(=O)(=O)N2CCOCC2)s1)Nc1ccccc1Cl,93.2%
13,O=C(COC(=O)c1ccc(Br)o1)Nc1cccc(S(=O)(=O)N2CCOCC2)c1,102%
14,CC1(C)CC2(OC2c2ccccc2[N+](=O)[O-])C(=O)c2ccccc21 (configuration not stated),84%
15,[O-][n+]1c(/C=C/c2ccccc2)ccc2ccccc21,70.4%
16,CCOC(=O)C(=Cc1ccc(-c2ccsc2C(=O)OC)o1)C(=O)OCC,77.6%
17,CCOC(=O)C(=Cc1ccc(-n2ccnc2)cc1)C(=O)OCC,70.7%
18,O=C(O)C1CCN(C(=O)c2cc(F)cc3c2OCOC3)CC1,93%
19,O=C(O)C1CC=CCC1C(=O)Nc1ccc(S(=O)(=O)N2CCCc3ccccc32)cc1 (configuration not stated),83.6%
20,Cc1ccc2c(c1)CCCN2S(=O)(=O)c1cccc(C(=O)Nc2ccccc2C(=O)O)c1,76.5%
21,Cc1cc2c(c(/C=C/C(=O)c3ccccc3)c1)OC1(C=C2)Oc2ccccc2C(=O)N1C (configuration not stated),73.6%

row,SMILES,viability
1,CN(C)CCNC(=O)c1onc(CSc2ccc(F)c(F)c2)c1C(=O)NCCN(C)C,87.3%
2,O=C(Oc1ccc2ccccc2c1Cl)N1CCCC1,81.7%
3,C=CCn1c(SCC(=O)NC23CC4CC(CC(C4)C2)C3)nc(O)cc1=O,99.3%
4,O=C(NCc1cccnc1)c1ccc(NS(=O)(=O)c2cccc([N+](=O)[O-])c2)cc1,102%
5,Fc1ccccc1CSc1ncnc2c1ncn2C1CCCO1 (configuration not stated),71.9%
6,N#C/C(=C\c1c(Oc2ccccc2Cl)nc2ccccn2c1=O)C(=O)NC1CCS(=O)(=O)C1 (configuration not stated),96.4%
7,COc1cccc2c1C(=O)c1c(O)c3c(c(O)c1C2=O)C[C@@](O)(C(=O)CO)C[C@@H]3OC1CC(N)C(O)C(C)O1 (some centres not stated),55.7%
8,Cc1cccc(CS(=O)(=O)c2ncc(Cl)c(C(=O)Nc3ccc(F)cc3)n2)c1,91.9%
9,c1ccc2c3c([nH]c2c1)C1(CCNCC1)NCC3,84.9%
10,CC[C@@H](C)[C@H](NC(=O)OC(C)(C)C)c1nnc(S(=O)(=O)Cc2cc(C)ccc2C)o1,78.4%
11,CCC(=O)Nc1nnc(SCC(=O)c2ccc3c(c2)Cc2ccccc2-3)s1,88.4%
12,CC(=O)Nc1nnc(SCC(=O)c2ccc3c(c2)Cc2ccccc2-3)s1,83.6%
13,Cc1cc(C)n(-c2nc(N(c3ccccc3)c3ccccc3)nc(-n3nc(C)cc3C)n2)n1,89.2%
14,CCOC(=O)c1c[nH]n2c(=O)cc(C)nc12,99.5%
15,O=C(CCS(=O)(=O)c1ccccc1)Nc1nnc(C(F)(F)F)s1,80.7%
16,Cc1ccc(CSCC(=O)Nc2ccccc2C(=O)O)cc1,71.7%
17,CC(C)CCn1nnnc1CN1CCN(c2ccccc2)CC1,103%
18,C/C=C/c1cc(CN2CCN(c3ccccc3)CC2)c(O)c(OC)c1,85.8%
19,CC(=O)OCC1CC(COC(C)=O)C(COC(C)=O)CC1COC(C)=O (configuration not stated),93.2%
20,S=c1[nH]nc(-c2cccc(Cl)c2)n1/N=C/c1ccc(-c2ccccc2Br)o1,95.2%
